# Shown are actives, neighbours in structure and some others; about 1.6% of the full set was active somewhere.
# KCNQ2 inh = inhibitors of rat KCNQ2 potassium channel; B-score at 10 µM; AID 2156; 310,000 tested, 1.1% active; O88943; CHO-K1 KCNQ2, FluxOR thallium flux, 20 min; active compounds read low;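 active = fluorescence ratio B-score at most minus 3 library SDs, with starting brightness B-score within 2 library SDs, cut at about -5.5 in these data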
# KCNQ2 pot = KCNQ2 (rat) channel potentiation; 310,000 tested, 0.54% active; O88943; CHO-K1 KCNQ2, FluxOR thallium flux fluorescence; active compounds read high; AID 2239; B-score at 10 µM;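 active = fluorescence ratio B-score at least 3 SD of library B-scores, with initial fluorescence B-score within 3 of them, cut at about 5.3 in these data; same plate scores as AID 2156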;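 note: B-score of peak minus minimum over baseline fluorescence ratio after K+ and Tl+ stimulus; positive B-score means potentiation of KCNQ2 with more thallium influx and brighter signal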
# * = called active by the depositor; i = inactive; . = no result given.
SMILES,KCNQ2 inh,KCNQ2 pot
COCCn1nnnc1C(c1cc2cc(OC)ccc2[nH]c1=O)N1CCC(Cc2ccccc2)CC1 (stereo not drawn),i,0.73
N#Cc1ccccc1/C=N/Nc1nc(-c2ccccc2)c2cc(Cl)ccc2n1,i,0.05
CC(C)CCNC(=O)NC(=O)COC(=O)C1CCN(S(=O)(=O)c2ccccc2F)CC1,i,.
Cc1cccc(C)c1OCc1cc(C(=O)N2CCN(c3ccccc3)CC2C)no1 (stereo not drawn),-7.1*,-7.1
O=C(Nc1ccccc1N1CCCCC1)C1CCN(S(=O)(=O)c2cccc(C(F)(F)F)c2)CC1,-6.9*,-6.9
CCn1c(=O)c2cc(C(=O)N(C)c3ccc(OC)cc3OC)sc2c2ccccc21,i,.
O=C(NCC1CCCO1)c1ccc(COc2ccccc2Br)cc1 (stereo not drawn),i,5.3*
CC12CCC(=O)N1C(C(=O)Nc1ccc(Cl)c(S(=O)(=O)N3CCCCC3)c1)CS2 (stereo not drawn),-6.1*,-6.1
CN(C)c1ccc(/C=C/c2nc3ccccc3c(=O)n2CCO)cc1,-6*,-6
COC(=O)c1cc(-c2cccs2)nn1-c1ccccc1,i,0.05
O=[N+]([O-])c1cc(CN2CCC(O)CC2)ccc1Cl,i,.
COc1cc(CO)c(OC)c([N+](=O)[O-])c1,i,1.1
O=C(NC(=S)Nc1nc(-c2ccccc2)cs1)c1cccs1,i,7.9*
Cc1ccc(C(=O)COC(=O)CCN2C(=O)C3C4C=CC(C5CC45)C3C2=O)cc1 (stereo not drawn),i,0.2
Cc1ccc(C)n1-c1ccc(C(=O)NN)s1,-5.7*,-5.7
CC1CC(C)CN(c2ccc(C(=O)NCc3ccc4c(c3)OCO4)cc2[N+](=O)[O-])C1 (stereo not drawn),i,8.9*
Cc1ccc(C)c(N2CCN(C(=O)CCCOc3cc(=O)n(C)c4ccccc34)CC2)c1,-6.4*,-6.4
Cc1ccc(Cl)cc1N1CCN(C(=O)c2cn(C)c(=O)c3c2c2ccccc2n3C)CC1,-7.5*,-7.5
O=C(CSc1nc2ccccc2c(=O)n1NC(=O)Cc1ccccc1)NCc1ccccc1,i,0.8
CC(C)C1=CC(=Nc2ccc(S(N)(=O)=O)cc2)C=C(C(C)C)C1=O,i,.
Cc1cc(C)n(-c2nc(NCCN(C)C)c3c4c(sc3n2)COC(C)(C)C4)n1,i,1.7
C=C[C@@]1(C)CC(=O)[C@]2(O)[C@@]3(C)[C@@H](O)CCC(C)(C)[C@@H]3[C@H](OC(C)=O)[C@H](O)[C@@]2(C)O1,i,5.1
Cc1cc(C)cc(NC(=S)N2CCC(NC(=O)c3ccccc3C)CC2)c1,i,0.37
CCN(CC)Cc1c(C(=O)N/N=C/c2ccccn2)nnn1-c1nonc1N,i,0.58
O=C(CN1CCOCC1)Nc1nc2ccc(F)cc2s1,i,.
SMILES,KCNQ2 inh,KCNQ2 pot
CCOc1ccc2nc(N3C(=O)/C(=C/c4ccc(Cl)cc4)NC3=S)sc2c1,i,15*
COC(=O)c1c(C(=O)OC)c(-c2cccc(F)c2)n2c1CS(=O)C2 (stereo not drawn),i,0.66
COc1ccc(-c2csc3ncnc(N4CCN(c5cccc(Cl)c5)CC4)c23)cc1,-6.1*,-6.1
Cc1ccc(-c2csc(NC(=O)CCNC(=O)c3ccco3)n2)cc1,i,.
CC(=O)c1ccc(-c2cccc(-c3nc4ccccn4c3NC3CCCCC3)c2)cc1,-5.8*,-5.8
CCOC(=O)c1nnn(CC(=O)N2N=C(c3ccccc3)CC2c2ccccc2)c1C(=O)OCC (stereo not drawn),i,0.62
Cn1ccnc1Sc1ccccc1[N+](=O)[O-],i,.
CC(=O)c1c(C)[nH]c(C(=O)Nc2nc(-c3ccc(-c4ccccc4)cc3)cs2)c1C,-7.6*,-7.6
COc1ccc(C(=O)N2CCCC(Nc3ccc(F)cc3)C2)c(OC)c1 (stereo not drawn),i,0.56
Cc1cc(C(=O)NNC(=O)c2sccc2C)c(C)o1,i,0.54
N#Cc1ccc(COC(=O)CC(NC(N)=O)c2ccc(Cl)cc2)cc1 (stereo not drawn),i,0.49
CC(C)[C@H](NC(=O)c1ccco1)C(=O)NC12CC3CC(CC(C3)C1)C2,i,.
Cc1csc(-c2cnn(-c3ccccc3)c2NC(=O)c2ccc(C(F)(F)F)cc2)n1,-5.9*,-5.9
CC(C)(C)N(Cc1ccccc1)C(=O)c1cc2ccccc2o1,-5.9*,-5.9
O=C(NC(=S)N1CCc2ccccc21)c1ccccc1,i,14*
CN(C)C(=S)SCCn1c(N)nc(N(C)C)nc1=O,i,0.97
CC1(C)CC(=O)C(=Cc2cn(CCC#N)nc2-c2ccc(F)cc2)C(=O)C1,i,6.5*
COc1ccccc1CNC(=O)[C@H](C)NC(=O)C1CCN(C(=O)[C@@H](N)CC(C)C)CC1,i,0.04
CCOC(=O)CSc1ncc(OC)c(Sc2ccc(Cl)cc2)n1,i,.
O=C(NC(NCc1ccccc1)C(Cl)(Cl)Cl)c1cccnc1 (stereo not drawn),i,.
CCN(/C=N/c1sc2c(c1C#N)CCCCC2)CC,i,.
CC1(c2ccccc2)NC(=O)N(CC(=O)Nc2ccccc2C(=O)NC2CC2)C1=O (stereo not drawn),i,.
CN(C)CCN1C(=O)c2oc3ccc(Cl)cc3c(=O)c2C1c1cccc(Br)c1 (stereo not drawn),-6.3*,-6.3
CCN(CC)S(=O)(=O)c1ccc(C(=O)NC(=S)N(CCO)Cc2ccccc2)cc1,i,1.4
CCOC(=O)c1cc(C#N)c(N2CCN(c3ccccn3)CC2)nc1-c1ccccc1,i,.
SMILES,KCNQ2 inh,KCNQ2 pot
COc1ccc(-c2cnc(SCC(=O)Nc3cc(C)on3)n2Cc2ccco2)cc1,i,.
O=C(CCC(=O)N1CCN(S(=O)(=O)c2ccc(Cl)cc2)CC1)Nc1ccc(Cl)cc1Cl,i,0.1
OC1CN=C2CCCc3c2n(c2ccc(Cl)cc32)C1 (stereo not drawn),i,.
CC1CCCN(C(=O)CN2C(=O)CSc3ccc(S(=O)(=O)N4CCOCC4)cc32)C1 (stereo not drawn),i,.
O=C(C[n+]1cccc2ccccc21)c1ccc(Br)cc1,i,0.78
N/C(=N\OC(=O)c1cccc2ccccc12)c1ccc(Br)cc1,-5.6*,-5.6
COc1ccc(Oc2ccc(/C=C/C(=O)c3ccc(O)cc3)cc2[N+](=O)[O-])cc1,i,.
CN(C)/C=C(/C(=O)c1ccc(Cl)c(Cl)c1)S(C)(=O)=O,i,.
COc1ccc(/C=C2\SC(=S)N(N3CCOCC3)C2=O)c(OC)c1,i,.
C=CCNC(=O)CN1C(=O)C2C3c4ccccc4C(c4ccccc43)C2C1=O (stereo not drawn),i,.
C=CCn1c(SCc2c(C)noc2C)nc2sc(C)c(C)c2c1=O,-6.5*,-6.5
CCC(=O)N(Cc1cc(=O)[nH]c2ccccc12)c1ccc(C)cc1C,i,0.76
COc1cccc(-c2nc(C(=O)NCC3CCCO3)cc3c2[nH]c2ccccc23)c1 (stereo not drawn),-5.7*,-5.7
NC(=O)CC(NC(=O)Cc1ccc(Cl)cc1)c1ccc(NCc2ccccc2)c([N+](=O)[O-])c1 (stereo not drawn),i,0.45
Cc1cc(C(=O)CSc2ccc(F)cc2)cc(C)c1O,i,0.04
